High-throughput results: PubChem, National Center for Advancing Translational Sciences (NCATS)
ELG1 genotox: genotoxicity induction in ELG1-luciferase HEK293T cells | Potency, µM (doses to about 46 µM), inactives show at the highest dose activity change, positive = activation, usual class: activators | AID 504466 | HEK293T ELG1-luciferase reporter, luminescence, 16 h | hit rate 1.3% among 330,000; also: % of control where 0% means no effect; nearly all actives have a fitted effect of over 60% in size
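Quantitative HTS format in 1536-well plates. HEK293T ELG1-luciferase reporter cells receive test compound and are incubated 16 hr at 37 °C, 5% CO2; ONE-Glo added, 30 min room temperature, then luminescence read.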
SMN2 splice enh: enhancers of SMN2 splice variant expression; Potency, µM (highest dose often 46.1 µM), inactives show top-dose activity change, positive = activation, usual class: activators; hit rate 2.8% among 210,000; HEK293 SMN2-luciferase splicing reporter, luminescence, 30-36 h; also: % of control where 0% means no effect; nearly all actives have a fitted effect of over 55% in size
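qHTS luciferase splicing reporter: luminescence rises when SMN2 exon 7 is included in transfected HEK293 cells. Compound exposure lasted 30-36 h at 37C, with 4.5 mM final sodium butyrate as control, followed by a ONE-Glo read.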
NPC1 promoter act: activates the NPC1 promoter; Huh7 NPC1 promoter luciferase reporter, 24 h; Potency, µM (top dose mostly 9.22 µM), without a hit: at the highest dose activation, hits mostly activators; hit rate 2.4% among 320,000; also: % of control where 0% means no effect; nearly all actives have a fitted effect of over 60% in size
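Readout is luciferase luminescence, reflecting NPC1 promoter activation in stably transfected Huh7 cells after 24 h compound exposure at 37 °C in reduced-serum medium with 10% FBS.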
FLuc counter: inhibits or activates purified firefly luciferase, miR-21 counter-screen. AID 588342. hit rate 6.9% among 360,000. Potency, µM (series often up to 57.5 µM), for the others: top-dose activity change, negative = inhibition, usual class: inhibitors. purified FLuc, Km substrates, luminescence inhibition. P08659;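 also: plate controls were vehicle for no effect and reference inhibitor for full effect; nearly all actives have a fitted effect of over 55% in size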
Target sequence (P08659 whole entry, looked up): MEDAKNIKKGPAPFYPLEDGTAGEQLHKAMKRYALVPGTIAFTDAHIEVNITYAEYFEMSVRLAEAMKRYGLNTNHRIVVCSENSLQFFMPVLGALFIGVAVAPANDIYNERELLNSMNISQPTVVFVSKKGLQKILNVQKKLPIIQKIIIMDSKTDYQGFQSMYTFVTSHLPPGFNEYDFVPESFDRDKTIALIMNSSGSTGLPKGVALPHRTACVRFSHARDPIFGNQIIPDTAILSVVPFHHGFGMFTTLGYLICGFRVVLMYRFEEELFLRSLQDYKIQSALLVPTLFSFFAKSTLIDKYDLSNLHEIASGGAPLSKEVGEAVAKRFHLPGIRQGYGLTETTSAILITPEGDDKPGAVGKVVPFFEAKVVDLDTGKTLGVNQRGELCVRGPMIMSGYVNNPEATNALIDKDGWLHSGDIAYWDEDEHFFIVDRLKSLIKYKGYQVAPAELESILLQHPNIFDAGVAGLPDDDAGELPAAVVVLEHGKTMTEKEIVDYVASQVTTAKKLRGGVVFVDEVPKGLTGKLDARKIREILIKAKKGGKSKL
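Purified P. pyralis luciferase (10nM final) with 10uM D-luciferin and 10uM ATP (Km levels) in 50mM Tris acetate pH 7.5, 10mM Mg acetate, 0.01% Tween-20, 0.05% BSA; qHTS 6-point titration, ~60 µM downward; luminescence read.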
Rab9 prom act: Rab9 promoter activation. Huh7 Rab9 promoter-luciferase reporter, luminescence, 24 h. Potency, µM (titrated, usually from 9.22 µM), inactives show at the highest dose activation, negative = inhibition, most hits filed as activators. hit rate 2.8% among 320,000. AID 485297; also: % of control where 0% means no effect; nearly all actives have a fitted effect of over 60% in size
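Huh7 cells stably carrying Rab9 promoter–luciferase reporter, plated 1500 cells/well, compound added after 2 h and incubated 24 h at 37 °C; luciferase luminescence then read after 10 min with detection reagent.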
Starred values were filed as active, the others as inactive; ? = inconclusive; nt = not tested or not shown; [ ] = dose if it differs, or a comment. A selection: hits, their analogues and other compounds. The true share with any hit is near 7.5%. Calls follow the shape of the dose curve; as a rule, active = well fitted curve in the direction sought with a large enough effect; inconclusive = small, poorly fitted or top-dose-only effect, or another doubt; inactive = no such curve, though single readings can be large; an effect the other way counts as inactive or inconclusive. Potency is read from the fitted curve at half-maximal effect.

SMILES | ELG1 genotox | SMN2 splice enh | NPC1 promoter act | FLuc counter | Rab9 prom act
Cc1nn(-c2ccccc2)c(Cl)c1/C=N/Nc1nc2ccccc2n1C | 8% | 11µM* | 3.5µM* | 2.4µM* | ?
Cc1ccccc1OCc1nc(-c2ccccc2)no1 | ? | 32µM* | 4µM* | 4.8µM* | 4µM*
COc1cccc(/C=N/NC(=O)C(=O)N/N=C/c2cccc(OC)c2O)c1O | 2% | -36% | -34% | 0% | -23%
CC(NC(=O)c1cc2ccccc2o1)c1ccccc1 (configuration not stated) | -3% | nt | 0% | -10% | -12%
COc1ccc2oc(=O)c(-c3nc(-c4cccs4)no3)cc2c1 | nt | nt | nt | 1% | nt
COCCNC(=O)CCC1CCN(Cc2cccc(Oc3ccccc3)c2)CC1 | 0% | nt | 0% | -6% | -2%
COc1cccc(C(=O)OCC(=O)NCCc2ccccc2)c1OC | 0% | 2% | -3% | -4% | -4%
O=C(Nc1ccc2oc(-c3cccnc3)nc2c1)c1ccccc1F | nt | 5% | nt | ? | nt
Cc1ccc(N=Nc2c(O)[nH]c3ccc(F)cc23)cc1 | ? | nt | 3.2µM* | ? | 2.8µM*
CS(=O)(=O)c1ccc(-c2nnc(NC(=O)c3ccco3)o2)cc1 | 10% | nt | 0% | 12µM* | -4%
Oc1cccc(/C=N/Nc2cccc3cccnc23)c1 | ? | nt | ? | 0.67µM* | ?
CN(C)c1ccc(C#Cc2ccc3cc(CCO)oc(=O)c3c2)cc1 | 17% | nt | 4µM* | 1.3µM* | ?
O=C(Cc1ccccc1)Nc1nnc(-c2cccs2)s1 | ? | ? | ? | -1% | ?
Cc1ccc(C(=O)NN=CC(=O)c2ccccc2)c(C)c1 | 2.3µM* | nt | nt | nt | nt
Cc1ccccc1-c1cccc([C@@H]2C[C@H]3CN(Cc4cccnc4)C(=O)[C@]34CCCN24)c1 | -4% | nt | 4% | -18% | -1%
CCCCNC(=O)/C=C1\Sc2ccccc2NC1=O | 6% | -8%[1.84 µM] | -1% | ? | -1%
COc1ccc(-c2nc(C)c(CCNC(=O)c3ccc(F)c(F)c3)s2)cc1 | nt | nt | nt | 21µM* | nt
C[C@@H](NC(=O)/C(C#N)=C/c1ccc(O)c(O)c1)c1ccccc1 | -17% | ? | -13%[46.1 µM] | 2% | -36%[46.1 µM]
CS(=O)(=O)c1ccc2nc(NC(=O)c3cccc(Cl)c3)sc2c1 | 12% | nt | 17% | ? | 1%[1.84 µM]
N[C@@H](Cc1cccc([N+](=O)[O-])c1)C(=O)O | nt | 6%[9.22 µM] | nt | nt | nt
CCC(=O)c1ccc(OCC(=O)Nc2nc(-c3cccnc3)cs2)cc1 | -6% | nt | 0% | -13% | -5%
Fc1ccc(-c2nc(-c3cnccn3)no2)c(Cl)c1 | ? | nt | 0.45µM* | 2.4µM* | 0.32µM*
COc1ccc(OCc2cc(C(=O)NCc3nc(C)cs3)no2)c(Cl)c1 | ? | nt | ? | 13µM* | ?
CC(=O)c1nnn(-c2ccc(F)cc2F)c1C | 0% | nt | -1% | 0% | 3%
Nc1ccc(S(=O)(=O)NCc2nccs2)cc1 | nt | -13%[9.22 µM] | nt | nt | nt
SMILES | ELG1 genotox | SMN2 splice enh | NPC1 promoter act | FLuc counter | Rab9 prom act
CCOc1ccc2[nH]c(C(=O)N/N=C/c3ccc(OC)cc3)cc2c1 | 6% | nt | -8% | 11µM* | -18%
COCCn1c(C)cc(C(=O)COC(=O)CCc2ccc(S(=O)(=O)N3CCOCC3)cc2)c1C | -1% | -1% | 3% | 15µM* | 7%
O=C(CSc1nncc2ccccc12)Nc1cccc(C(=O)O)c1 | ? | nt | 22% | 11µM* | 21%
COc1ccccc1NC(=O)COC(=O)c1ccc(S(=O)(=O)NCc2ccco2)cc1 | -2% | -14% | -2% | 12µM* | -2%
O=C(Nc1cccc(C(=O)N2CCN(c3ccc(Cl)cc3)CC2)c1)c1nsc2ccccc12 | nt | nt | nt | 1.2µM* | nt
O=C(O)c1n[nH]c2c1CC(C1CCCCC1)CC2 (configuration not stated) | 2% | nt | -1% | 2% | 2%
COCCN(CCOC)C(=O)c1ccc(CSc2nc3ccccc3s2)cc1 | 12% | nt | 27% | 17µM* | 17%
CCc1nnc(NC(=O)CSc2n[nH]c(-c3ccccc3O)n2)s1 | 0% | nt | 1% | 17µM* | -7%
C(=N\N1CCN(Cc2ccccc2)CC1)/c1ccccc1 | 7% | nt | 7% | ? | 29%
CC1CCC2(CC1)NC(=O)N(CC(=O)Nc1cccc(C#N)c1)C2=O (configuration not stated) | 0% | nt | 0% | 12% | -3%
COCCNC(=O)c1noc2c1CCc1cc(OC)ccc1-2 | ? | 7.9µM* | 3.5µM* | ? | ?
O=C(CCS(=O)(=O)c1ccccc1)Nc1ccc(-c2nc3ccccc3s2)cc1 | ? | 1µM* | 1.6µM* | -19% | 0.5µM*
Cc1ccc(-c2cc(C(=O)N3CCCc4ccccc43)no2)cc1 | ? | ? | ? | 4.3µM* | 3.2µM*
CCc1ccc(C(=O)c2cnc3ccc(F)cc3c2S(=O)(=O)c2ccccc2)cc1 | nt | -5% | nt | -14% | nt
O=C(Nc1ccc2ncccc2c1)Nc1ccc2ncccc2c1 | 0% | 1%[9.22 µM] | ? | 6.7µM* | 27%
NCCC[C@@H](CC(=O)N[C@@H]1CCCC[C@H]1C(=O)N[C@H](CC(=O)N[C@@H](CCC(=O)O)CC(=O)O)Cc1c[nH]c2ccccc12)NC(=O)C[C@H](Cc1ccccc1)NC(=O)[C@@H]1CCCC[C@H]1N | nt | 8% | nt | nt | nt
C=CC(c1ccccc1)C(C(=O)c1ccccc1)N(C)C (configuration not stated) | -3% | -8% | 1% | 2% | 2%
Fc1cccc(CSc2nc3ncccc3[nH]2)c1 | -1% | 16% | 24% | ? | ?
COc1ccc(OC)c(NC(=O)Nc2ccccc2C)c1 | 2% | 21% | -2% | -7% | -3%
Cc1cc(N2CCOCC2)nc2ccc(NC(=O)C3CCC(C)CC3)cc12 (configuration not stated) | -2% | -16% | -7% | 1% | 5%
CCCCN1C(=O)/C(=C2\SC(N3CCCCC3)=NC2=O)c2ccccc21 | ? | ? | 1.4µM* | 2.1µM* | 1.8µM*
O=C(Nc1ccccn1)c1cccc(S(=O)(=O)N2CCOCC2)c1 | -4% | -2% | 0% | 6% | -4%
Cc1c(Cl)cccc1NC(=O)Cn1c(=O)nc(-c2ccccc2)c2ccccc21 | nt | nt | nt | 2% | nt
COc1ccc(Cl)cc1NC(=O)CN(c1cccc(C)c1C)S(C)(=O)=O | nt | -2% | nt | 3% | nt
COc1ccc(-c2cc3ccc(OC(C)C(=O)O)cc3oc2=O)cc1 (configuration not stated) | ? | nt | 22% | 27µM* | 27%
CN1C(=O)/C(=C/C=C2\SCCN2C)N(C)C1=S | 15µM* | ? | 3.2µM* | 17µM* | 2.5µM*
COc1cc(/C=C/C(=O)c2ccccc2O)cc(OC)c1OC | ? | 24% | -2% | ? | -8%
COc1cccc(-c2cc(C(=O)N3CCc4ccccc4C3)no2)c1 | ? | 11% | -2% | ? | -3%
